# According to PubChem BioAssay:
# Assay: JC-1 mitochondrial signal, unstimulated myeloma cells – cell-based, JC-1 fluorescence, RPMI8226, 24 h, 100 nL compound, profiling panel (AID 1169)
# Conditions: JC-1 mitochondrial potential fluorescence, higher = more signal
# Note: test concentration not given here.
row,SMILES,z-score
1,CC(C)N1CC=CC23O[C@@H]4C=CCCOC(=O)C4[C@H]2C(=O)N(CCCCCCO)[C@@H]3C1=O (stereo partly specified),0.936
2,O=C1[C@H]2[C@H]3[C@H](O)[C@H](O)CC(=NOC[C@@H](O)COCc4ccco4)[C@H]3CC[C@H]2C(=O)N1C1CCCCC1,-1.02
3,CO[C@@H]1COC(=O)CCC[C@@H](C)[C@H](OC)COC(=O)CCC[C@H]1C,0.822
4,O=C1NC(=O)C2C1C=CC(C(O)Cc1ccccc1)N2Nc1ccccn1 (stereo unspecified),0.477
5,CC(C)(C)OC(=O)CC[C@]1(C(=O)NCc2ccccc2)N=C(c2ccc(OCCCO)cc2)O[C@H]1c1ccccc1,-0.762
6,CC(C)(C)OC(=O)CC[C@]1(C(N)=O)COC(c2ccc(OCCCO)cc2)=N1,0.484
7,CC(C)CON=C1C[C@@H](O)[C@@H](O)[C@@H]2[C@@H]3C(=O)N(Cc4ccccc4)C(=O)[C@@H]3CC[C@@H]12,-0.313
8,C=CCOC(=O)[C@H]1[C@@H]2C(=O)O[C@@H](c3ccccc3)[C@@H](c3ccccc3)N2[C@@H](c2ccc(OCCOC(=O)[C@H]3C[C@H]4C(=O)N[C@@H](Cc5ccccc5)C(=O)N4[C@H]3c3ccc(O)cc3)cc2)[C@]12C(=O)Nc1ccccc12,-0.287
9,O=C1[C@H]2[C@H]3[C@H](O)[C@H](O)CC(=NOCc4ccccc4)[C@H]3CC[C@H]2C(=O)N1c1ccc(F)cc1F,0.305
10,COC(=O)C1=C(C)[C@@H](O)[C@@H](C)[C@H](c2c(OC)c(OC)c(C)c(OC)c2OC)O1,0.267
11,COC(=O)[C@@]1(Cc2ccc(OC)cc2)[C@H]2c3cc(C(=O)N4CCCC4)n(Cc4cc(F)c(F)c(F)c4)c3C[C@H]2CN1C(=O)c1ccccc1,-0.87
12,CC(CCC(=O)OC[C@H]1O[C@H](C#Cc2ccccc2)C=C[C@@H]1Oc1ccc(C)cc1)=NO[C@@H](C)c1cn([C@H](CO)Cc2ccccc2)nn1,0.496
13,CC(C)NC(=O)[C@@]1(c2ccc([N+](=O)[O-])cc2)CC(=O)N(CC23CC4CC(CC(C4)C2)C3)[C@@H]1c1ccc(CO)cc1I,-0.929
14,COC(=O)[C@H](C)NC(=O)CCC1CC(OC(=O)NCCc2ccc(F)cc2)CC2(CCCC(COC(=O)NCCc3ccc(Cl)cc3)O2)O1 (stereo partly specified),0.437
15,C=C(CCCC)C(=O)CC[C@@H](OC(C)=O)c1cccc(OCCO)c1,0.452
16,CCOC(=O)[C@H](CC(C)C)NC(=O)CCC1CC(OC(=O)NCc2cccc3ccccc23)CC2(CCCC(COC(=O)NCCc3ccccc3OC)O2)O1 (stereo partly specified),-0.0975
17,CCCCCN1CC=CC23O[C@@H]4C=CCOC(=O)[C@@H]4[C@H]2C(=O)N(C(CO)C(C)C)[C@@H]3C1=O (stereo partly specified),-0.0576
18,CCOC(=O)[C@H](CC(C)C)NC(=O)CCC1CC(OC(=O)NCc2cccc3ccccc23)CC2(CCCC(COC(=O)NCCN3CCOCC3)O2)O1 (stereo partly specified),-0.268
19,Cc1ccc(F)cc1S(=O)(=O)N[C@@H]1CCN(Cc2ccc(CC(C)C)cc2)C1,-1.14
20,O=C1[C@H]2[C@H]3[C@H](O)[C@H](O)CC(=NOC[C@@H](O)COCc4ccco4)[C@@H]3CC[C@H]2C(=O)N1c1ccc(F)cc1F,-0.0126
21,CCCNC(=O)[C@@H]1c2ccccc2C(=O)N(c2ccc(C)cn2)[C@H]1c1ccc(CO)cc1,0.657
22,CC[C@@H](c1ccccc1)n1c(=O)n2n(c1=O)[C@H]1[C@H](O)[C@@H]3O[C@@H]3C(=NOCC=C(C)CCC=C(C)C)[C@H]1CC2,-0.829
23,CC(C)[C@@H](OCc1ccccc1)[C@H](C)C=NO[C@H](C)c1cn([C@H](CO)Cc2ccccc2)nn1,0.339
24,Cc1cc2c(c(=O)o1)[C@H](O)[C@H]1O[C@H]1C2=O,0.433
25,COCCCNC(=O)[C@]1(Cc2ccccc2)N=C(c2ccc(OCCCO)cc2)O[C@@H]1c1ccccc1,-0.286

# Assay: JC-1 mitochondrial signal, unstimulated MM1S myeloma – cell-based, JC-1 fluorescence, 24 h, 100 nL compound, profiling panel (AID 1170)
# Conditions: MM1S mitochondrial potential, higher = more signal
row,SMILES,z-score
1,COCCOC(=O)N1C(=O)[C@@]2(c3cc(C#CC4(O)CCCCCC4)ccc31)[C@H](C(=O)N1CCN(c3ncccn3)CC1)[C@H]1C(=O)O[C@H](c3ccccc3)[C@H](c3ccccc3)N1[C@@H]2c1ccc(OCCO)cc1,-0.653
2,CS(=O)(=O)CCOC(=O)C1=CC(CCCO)=CC(c2cccs2)N(Cc2cccc(OC(F)(F)F)c2)C=C1C(=O)OCCS(C)(=O)=O (stereo unspecified),-1
3,N#Cc1ccc(NN2C(C(O)c3cc(C(F)(F)F)cc(C(F)(F)F)c3)C=CC3C(=O)N(c4ccccc4)C(=O)C32)cc1 (stereo unspecified),0.0337
4,COC(=O)C1(C)C=C2C(=C(c3ccccc3)C(=O)C2C)CN1 (stereo unspecified),-0.933
5,COC(=O)CC=C[C@H](C)[C@@H](OCc1ccccc1Br)C(C)C,-0.822
6,CC(=O)OC[C@H]1O[C@H](CCON=C[C@@H](C)[C@H](OCc2ccccc2)C(C)C)C=C[C@@H]1OC(C)=O,0.0314
7,CC(CCN1CCCCc2nc(C)c(C)cc21)=NOC(C)CN1CCCCc2nc(C)c(C)cc21 (stereo unspecified),-0.16
8,CCN1C(=O)[C@H]2[C@H]3[C@H](O)[C@H](O)CC(=NOCc4ccccc4)[C@@H]3CC[C@H]2C1=O,-0.758
9,CC(=O)OC[C@H]1O[C@H](CCON=C(C)CCN2CCc3nc(-c4ccccc4)c(-c4ccccc4)cc3C2)C=C[C@@H]1OC(C)=O,-0.594
10,CN(C)CCCNC(=O)[C@@H]1c2ccccc2C(=O)N(Cc2cc(F)cc(C(F)(F)F)c2)[C@H]1c1ccc(CO)cc1,-0.195
11,CC(CCC(=O)OC[C@H]1O[C@H](C#Cc2ccccc2)C=C[C@@H]1Oc1ccc(C)cc1)=NOC[C@@H](O)[C@H]1O[C@@H]2OC(C)(C)O[C@@H]2[C@H]1O,-1.26
12,CC(C)N1CC=CC23O[C@@H]4C=CCCOC(=O)C4[C@H]2C(=O)N(CCCCCCO)[C@@H]3C1=O (stereo partly specified),-0.768
13,O=C1[C@H]2[C@H]3[C@H](O)[C@H](O)CC(=NOC[C@@H](O)COCc4ccco4)[C@H]3CC[C@H]2C(=O)N1C1CCCCC1,-0.611
14,CO[C@@H]1COC(=O)CCC[C@@H](C)[C@H](OC)COC(=O)CCC[C@H]1C,-0.162
15,O=C1NC(=O)C2C1C=CC(C(O)Cc1ccccc1)N2Nc1ccccn1 (stereo unspecified),-0.684
16,CC(C)(C)OC(=O)CC[C@]1(C(=O)NCc2ccccc2)N=C(c2ccc(OCCCO)cc2)O[C@H]1c1ccccc1,-0.531
17,CC(C)(C)OC(=O)CC[C@]1(C(N)=O)COC(c2ccc(OCCCO)cc2)=N1,-0.284
18,CC(C)CON=C1C[C@@H](O)[C@@H](O)[C@@H]2[C@@H]3C(=O)N(Cc4ccccc4)C(=O)[C@@H]3CC[C@@H]12,-0.659

row,SMILES,z-score
1,C=CCOC(=O)[C@H]1[C@@H]2C(=O)O[C@@H](c3ccccc3)[C@@H](c3ccccc3)N2[C@@H](c2ccc(OCCOC(=O)[C@H]3C[C@H]4C(=O)N[C@@H](Cc5ccccc5)C(=O)N4[C@H]3c3ccc(O)cc3)cc2)[C@]12C(=O)Nc1ccccc12,-0.718
2,O=C1[C@H]2[C@H]3[C@H](O)[C@H](O)CC(=NOCc4ccccc4)[C@H]3CC[C@H]2C(=O)N1c1ccc(F)cc1F,-0.801
3,COC(=O)C1=C(C)[C@@H](O)[C@@H](C)[C@H](c2c(OC)c(OC)c(C)c(OC)c2OC)O1,-0.722
4,COC(=O)[C@@]1(Cc2ccc(OC)cc2)[C@H]2c3cc(C(=O)N4CCCC4)n(Cc4cc(F)c(F)c(F)c4)c3C[C@H]2CN1C(=O)c1ccccc1,-1.2
5,CC(CCC(=O)OC[C@H]1O[C@H](C#Cc2ccccc2)C=C[C@@H]1Oc1ccc(C)cc1)=NO[C@@H](C)c1cn([C@H](CO)Cc2ccccc2)nn1,-0.0262
6,CC(C)NC(=O)[C@@]1(c2ccc([N+](=O)[O-])cc2)CC(=O)N(CC23CC4CC(CC(C4)C2)C3)[C@@H]1c1ccc(CO)cc1I,-2.08
7,COC(=O)[C@H](C)NC(=O)CCC1CC(OC(=O)NCCc2ccc(F)cc2)CC2(CCCC(COC(=O)NCCc3ccc(Cl)cc3)O2)O1 (stereo partly specified),-0.324
8,C=C(CCCC)C(=O)CC[C@@H](OC(C)=O)c1cccc(OCCO)c1,-0.238
9,CCOC(=O)[C@H](CC(C)C)NC(=O)CCC1CC(OC(=O)NCc2cccc3ccccc23)CC2(CCCC(COC(=O)NCCc3ccccc3OC)O2)O1 (stereo partly specified),-0.157
10,CCCCCN1CC=CC23O[C@@H]4C=CCOC(=O)[C@@H]4[C@H]2C(=O)N(C(CO)C(C)C)[C@@H]3C1=O (stereo partly specified),0.782
11,CCOC(=O)[C@H](CC(C)C)NC(=O)CCC1CC(OC(=O)NCc2cccc3ccccc23)CC2(CCCC(COC(=O)NCCN3CCOCC3)O2)O1 (stereo partly specified),-0.166
12,Cc1ccc(F)cc1S(=O)(=O)N[C@@H]1CCN(Cc2ccc(CC(C)C)cc2)C1,-2.19
13,O=C1[C@H]2[C@H]3[C@H](O)[C@H](O)CC(=NOC[C@@H](O)COCc4ccco4)[C@@H]3CC[C@H]2C(=O)N1c1ccc(F)cc1F,-0.221
14,CCCNC(=O)[C@@H]1c2ccccc2C(=O)N(c2ccc(C)cn2)[C@H]1c1ccc(CO)cc1,-0.351
15,CC[C@@H](c1ccccc1)n1c(=O)n2n(c1=O)[C@H]1[C@H](O)[C@@H]3O[C@@H]3C(=NOCC=C(C)CCC=C(C)C)[C@H]1CC2,0.198
16,CC(C)[C@@H](OCc1ccccc1)[C@H](C)C=NO[C@H](C)c1cn([C@H](CO)Cc2ccccc2)nn1,0.115
17,Cc1cc2c(c(=O)o1)[C@H](O)[C@H]1O[C@H]1C2=O,-1.12
18,COCCCNC(=O)[C@]1(Cc2ccccc2)N=C(c2ccc(OCCCO)cc2)O[C@@H]1c1ccccc1,-0.498
